These results are taken from PubChem BioAssay AID1851 (National Center for Advancing Translational Sciences (NCATS), 2009).

Hit rate of the full screen: of about 16,000 compounds, about 5,800 (36%) were called active. Not shown: some 23% with an inconclusive outcome. This is one part of the list. Values without a mark were called inactive. The call rests on the fitted dose curve; in most records, active means well fitted curve in the direction sought with a large enough effect; inconclusive means small, poorly fitted or top-dose-only effect, or effect the other way; inactive means no such curve, though single readings can be large or run the other way.
On the % scale 0 is the no-effect control and ±100 the full control effect.

The target in this assay is Cytochrome P450 2C19 (Homo sapiens) (UniProt P33261). Nature of the assay: Cytochrome panel assay with activity outcomes. To be noted: recombinant CYP, pro-luciferin dealkylation, luminescence, p450-cyp2c19; series mostly up to 57.1 µM; activity, negative = inhibition: at the top concentration.
Cytochrome P450 2C19 (Homo sapiens), sequence (P33261 whole entry, looked up): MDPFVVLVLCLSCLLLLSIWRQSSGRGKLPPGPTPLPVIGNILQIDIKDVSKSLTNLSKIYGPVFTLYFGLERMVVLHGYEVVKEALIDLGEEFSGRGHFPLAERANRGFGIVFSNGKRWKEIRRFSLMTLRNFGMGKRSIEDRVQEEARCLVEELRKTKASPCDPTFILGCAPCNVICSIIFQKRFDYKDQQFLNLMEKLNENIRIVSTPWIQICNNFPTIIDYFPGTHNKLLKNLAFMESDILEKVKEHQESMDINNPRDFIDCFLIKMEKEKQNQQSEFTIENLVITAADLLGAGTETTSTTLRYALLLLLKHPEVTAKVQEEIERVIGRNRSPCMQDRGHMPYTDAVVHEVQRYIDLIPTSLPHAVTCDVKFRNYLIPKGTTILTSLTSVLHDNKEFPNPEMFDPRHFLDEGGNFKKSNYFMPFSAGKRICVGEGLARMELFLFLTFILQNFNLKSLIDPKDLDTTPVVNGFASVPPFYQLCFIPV
Regarding `CCC1=NN(C(=O)CCc2ccccc2)C(O)(C(F)(F)F)C1` (stereo not drawn), the AC50 is 0.224 µM (active).

Regarding `Cc1cccc(C(=O)Nc2nnc(-c3ccc(C(C)(C)C)cc3)s2)c1`, the “activity, negative = inhibition” value was -9.79%. For the molecule `Cc1cc(NC(=O)c2nn(C)c(C)c2[N+](=O)[O-])no1`, the “activity, negative = inhibition” value was 10.5%. On to `COc1ccc(F)cc1S(=O)(=O)NC(Cc1ccccc1)C(N)=O` (stereo not drawn), for which the AC50 is 7.08 µM (active). Same read-out and setting: in the case of `CCN(CC)S(=O)(=O)c1cccc2c(N(C)C)cccc12` it was 3.98 µM (active); in that of `Cc1nn(C(=O)c2cccnc2)c(C)c1Sc1ccc(Br)cc1`, 0.631 µM (active). For `O=C(c1ccncc1)N1CCC2(CC1)CN(C(c1ccccc1)c1ccccc1)C2`, the “activity, negative = inhibition” value was -40.4%. For `COc1ccc(/C=C/C(=O)Nc2nc(C)cc(C)n2)cc1OC`, the “activity, negative = inhibition” value is -10.2%. On to `Cc1cc(Oc2ccc(-c3ccccc3)cc2)nc(N2CCOCC2)n1`, for which the AC50 was 14.1 µM (active). Regarding `O=C(CSc1nnc(-c2ccco2)n1-c1ccccc1)NCc1ccco1`, the AC50 is 8.91 µM (active). On the same count and under the same terms, in the case of `COC(=O)[C@@]1(Cc2ccc(F)cc2)[C@H]2c3cc(C(=O)N(C)C)n(Cc4ccc(C)o4)c3C[C@H]2CN1C(=O)c1ccccc1` it was 15.8 µM (active).

`Clc1cc2c(c(CSC3=NCN(CC4CC4)CN3)c1)OCOC2`: the “activity, negative = inhibition” value is 10.2% [at 11.4 µM].

For the molecule `O=c1cnc2cnc(N3CCOCC3)nc2n1C[C@H]1CCCO1`, the “activity, negative = inhibition” value is 32.5%. For the molecule `CC(C)CN1CCCC2(CCN(C(=O)c3cccc(F)c3)CC2)C1`, the “activity, negative = inhibition” value is -33.2%.

As for `OC[C@@H]1O[C@@H](n2cnc3c(NC4CCCC4)ncnc32)[C@H](O)[C@H]1O`, the “activity, negative = inhibition” value was -13.1%. Still for that read-out and setting: in the case of `CSc1nc2n(n1)C(c1cccc(F)c1)C(C(=O)Nc1ccc(C)cc1C)=C(C)N2` (stereo not drawn) it was 21.6%; in that of `O=c1c(-c2ccccc2)nc2cnc(N3CCOCC3)nc2n1-c1ccccc1`, -17.9%. Still for that read-out and setting: in the case of `O=C(Nc1cccc(F)c1)N1CC[C@@]2(CCCNC2)C1` it was -4.59%; in that of `CN1CCCN(C2C3CC4CC(C3)CC2C4)CC1` (stereo not drawn), -11.6%.

For `Cc1ccc(-c2csc(N3CCC(NS(=O)(=O)c4ccc5c(c4)OCCO5)CC3)n2)cc1`, the concentration at half-maximal activity (AC50) was 3.16 µM (active). The same measure, in the same setting: for `CCOc1ccc2[nH]c(=O)c(CN(CCc3ccccc3)C(=O)N3CCCC3)cc2c1` the value was 20 µM (active). Take `O=C(CSC1=NCCS1)N1CCN(c2ccc(Cl)cc2)CC1`: the AC50 was 3.55 µM (active). Take `c1ccc(CCc2cccnc2)nc1`: the “activity, negative = inhibition” value was -11.1% [at 11.4 µM]. Consider `COC(=O)N1CCC2(CCCN(Cc3nccs3)C2)CC1`, for which the AC50 is 20 µM (active).

Consider `O=C(NC12CC3CC(CC(C3)C1)C2)N1CCN(c2nc(-c3ccccc3)cs2)CC1`, for which the AC50 was 2.82 µM (active).

`CCn1c(C)c(C)c2cc(C(=O)Nc3cccc(Cl)c3)ccc21`: the AC50 is 7.08 µM (active). The same measure, in the same setting: in the case of `CC(=O)Oc1ccc2ccccc2c1C(NC(=O)Cc1ccccc1)c1ccc(Cl)cc1` (stereo not drawn) it was 1.26 µM (active). As to `Cc1cccc(-c2n[nH]c([N+](=O)[O-])n2)c1`, the “activity, negative = inhibition” value was -14.2%.

Take `COc1ccc(C(=O)Oc2cc(/C=N/NS(=O)(=O)c3ccc(C)cc3)ccc2OC)cc1`: the AC50 is 1.78 µM (active).

Regarding `FC(F)(F)c1ccccc1-c1cncnc1NCCc1cnc[nH]1`, the AC50 is 0.01 µM (active).

As for `COc1ccc(-c2cn3c(C)c(C(=O)NCCN4CCOCC4)sc3n2)cc1`, the “activity, negative = inhibition” value was -22.6%. Consider `CC(C)[C@H](N)c1nnc(SCc2ccc(Cl)cc2)o1`, for which the AC50 is 0.178 µM (active). On the same count and under the same terms, for `CN(C)c1ccc(-c2cc(-n3ccnc3)ncn2)cc1` the value was 7.94 µM (active). In the case of `C[C@@H]1/C=C\CC(=O)OC[C@H]2O[C@@H](C=C[C@@H]2O)[C@H](C)/C=C\CC(=O)OC[C@H]2O[C@H]1C=C[C@@H]2O`, the activity, negative = inhibition is -20.1% [at 11.4 µM]. Regarding `Cc1cnc(CNc2ncncc2-c2cccc(C#N)c2)cn1`, the “activity, negative = inhibition” value was 19.9%.

As for `CSc1ccccc1NC(=O)CSCc1ccc(C)cc1`, the AC50 is 1.78 µM (active). As for `COc1ccc(C(=O)N2CCC3(CC2)CCN(c2ccncc2)CC3)cc1`, the “activity, negative = inhibition” value was 5.92%.

For `O=C(Nc1ccccc1[N+](=O)[O-])C1C(c2ccccc2)=C1c1ccccc1`, the AC50 is 2.51 µM (active). Same read-out and setting: in the case of `COc1cc([C@H](O)C(=O)O)ccc1O` it was “inactive”; in that of `O=C(Nc1ccc(Cl)c(C(F)(F)F)c1)C1CCCN(S(=O)(=O)c2cnc[nH]2)C1` (stereo not drawn), 0.562 µM (active). As to `CC(=O)C1=C(NC(=O)c2ccc(F)cc2)CC2C1C2(C)C` (stereo not drawn), the AC50 is 3.16 µM (active).

Take `Cc1sc(N)c(C(=O)c2cccc(C(F)(F)F)c2)c1C`: the “activity, negative = inhibition” value was -19.2%. Regarding `CCOc1ccc(C(=O)CN2CCN(S(=O)(=O)c3ccc(F)cc3)CC2)cc1`, the AC50 is 7.08 µM (active). Turning to `O=C1Nc2cc(C(=O)N3CCOCC3)ccc2SC1N1CCOCC1` (stereo not drawn), the “activity, negative = inhibition” value is 10.9%. Still for that read-out and setting: for `CCOC(=O)c1oc2ccccc2c1NC(=O)c1ccc(S(=O)(=O)N(C)C)cc1` the value was -18.8%; for `Cc1ccccc1OCC(O)Cn1c(NCc2ccccc2)nc2c1c(=O)[nH]c(=O)n2C` (stereo not drawn), -14.8%.

As to `CCn1c(=O)c2[nH]c(-c3ccccc3)nc2n(CC)c1=O`, the “activity, negative = inhibition” value was 21.9%. As for `CCOC(=O)c1c(C)c(C(=O)N2CCCCCC2)c(C)n1C`, the AC50 was 7.08 µM (active).
